We go through 100 compounds from PubChem BioAssay AID588742 (Southern Research Specialized Biocontainment Screening …, 2011).

Each structure is given as a SMILES string. Among all 1,800 compounds or so, about 410 (23%) were called active. How the calls were made is not given here. A selection follows. Entries with a potency or affinity are not part of this list.

A short description of the assay: Vero cell cytotoxicity, cytotoxicity control for flavivirus capping enzyme inhibitors (AID 588742). The conditions noted are these: Vero cells viability, cytotoxicity counter-screen; series mostly up to 40 µM. A general note: A counterscreen serves to expose hits that act by an unwanted route or on another target.
`Nc1cc2nsnc2cc1Br`: the result was inactive.
As to `COc1cccc(/C=C2\Oc3cc(OCC(=O)N4Cc5ccccc5C[C@H]4C(=O)O)ccc3C2=O)c1`, the call was inactive.
In the case of `O=C(N/N=C/c1ccc(N2CCOCC2)o1)c1cccc([N+](=O)[O-])c1`, the call was inactive.
Consider `O=C(O)c1ccc(-n2nc(C(F)(F)F)c3c2-c2ccoc2CC3)cc1`, for which the result was inactive.
As for `O=C(O)c1ccccc1-c1ccccc1C(=O)Nc1ccc2c(c1)C(=O)c1ccccc1-2`, the compound was called inactive.
Regarding `O=C(NNc1cc(Br)c(O)c(Br)c1)c1ccccc1`, the outcome was inactive.
In the case of `O=C(Nc1cc(C(=O)Nc2ccccc2C(=O)O)cc(C(=O)Nc2ccccc2C(=O)O)c1)c1ccccc1`, the outcome was inactive.
Turning to `O=C(Nc1ccccc1C(=O)O)c1cccc(C(=O)Nc2ccccc2C(=O)O)c1`, the result was inactive.
As to `O=C(O)CCN1C(=O)/C(=C\c2cccc(OCc3ccccc3)c2)SC1=S`, the compound was called inactive.
For `O=c1c(C(c2ccc(O)cc2)c2c(O)nc3n(c2=O)CCS3)c(O)nc2n1CCS2`, the result was inactive.
To `O=C1CC(=Nc2ccc([N+](=O)[O-])cc2)NN1c1c(Cl)cc(Cl)cc1Cl` belongs “inactive”; to `CCOC(=O)Cc1cc(=O)c2c(=O)n(-c3ccccc3)[nH]c2[nH]1`, “inactive”.
To `CCC1(C)Cc2c(C#N)c(N)sc(=S)c2CO1` (stereo not given) belongs “inactive”; to `CC(=O)/C(=N/Nc1ccccc1)Sc1nnc(CCc2ccccc2)n1-c1ccccc1`, “inactive”; to `CCc1nnc(NS(=O)(=O)c2ccc(NC(=S)NC(=O)/C=C/c3ccc(C(C)C)cc3)cc2)s1`, “inactive”.
To `CCc1nnc(NS(=O)(=O)c2ccc(NC(=S)NC(=O)/C=C/c3ccc(F)cc3)cc2)s1` belongs “inactive”; to `CCc1nnc(NC(=O)CCC(=O)N2CCN(c3ccccn3)CC2)s1`, “inactive”; to `CCOC(=O)Nc1sc(NS(=O)(=O)c2ccccc2)nc1C`, “inactive”.
As to `CCC(=O)Nc1ccc2nc3c(=O)[nH]c(=S)[nH]c3nc2c1`, the outcome was inactive.
With `C=CCOc1ccc(/C=C2\SC(=S)N(NS(=O)(=O)c3ccc(C)cc3)C2=O)cc1`, the result was inactive.
To `O=C(CNc1cccc2ccccc12)N/N=C/c1ccc(C(=O)O)cc1` belongs “inactive”.
On to `CCC1(c2ccccc2)NC(=S)N(c2cccc(C)c2C)N1` (stereo not given), for which the compound was called inactive.
In the case of `O=C(O)/C=C/C(=O)c1ccc2c(c1)NC(=O)CO2`, the call was inactive.
`COc1cc(/C=C2/SC(=S)N(CC(=O)O)C2=O)ccc1OC(=O)c1cccs1`: the outcome was inactive.
On to `CC(C)C(=O)OC1CCS(=O)(=O)c2sccc21` (stereo not given), for which the call was inactive.
On to `CCCc1nc(C)c2c(=O)[nH]c(-c3cc(S(=O)(=O)N4CCN(CC)CC4)ccc3OCC)nn12`, for which the compound was called inactive.
For the compound `CCOc1c(Br)cc(CNc2ccc(N3CCN(C(C)=O)CC3)cc2)cc1OC`, the compound was classed as inactive.
Regarding `COc1cccc(CNc2ccc(N3CCCCC3)cc2)c1OC`, the result was inactive.
To `Cc1nn(-c2ccccc2)c(Cl)c1/C=C1\SC(=S)N(CCCCCC(=O)O)C1=O` belongs “inactive”; to `CCOC(=O)c1c(C)oc2c1cc(NS(=O)(=O)c1ccc(C(=O)O)cc1)c1ccccc12`, “inactive”.
For the compound `CC(=O)Nc1ccc(NS(=O)(=O)c2ccccc2)c2ccccc12`, the call was inactive.
In the case of `CCOc1cc(NS(=O)(=O)c2ccccc2)c(OCC)cc1NC(=O)c1ccco1`, the compound was called inactive.
Turning to `COC(=O)c1c(C)oc2c1cc(NS(=O)(=O)c1ccc(C(=O)O)cc1)c1ccccc12`, the compound was classed as inactive.
As to `COc1ccccc1/C=C1/C(=O)ON=C1C`, the call was inactive.
For the compound `Cc1ccc(N2C(=O)c3ccccc3C2C(=O)c2ccc(O)cc2O)cc1` (stereo not given), the outcome was inactive.
To `CC1=C(C#N)c2nc(N)c(C#N)c(C)c2/C1=C\c1ccc(OCC(=O)O)c(Cl)c1` belongs “inactive”.
In the case of `NC(=S)c1cc2cc(Br)ccc2oc1=O`, the outcome was inactive.
To `CC(=O)C(=Cc1cc(C)n(-c2ccccc2)c1C)C(C)=O` belongs “inactive”; to `CCN(CCCNc1cc2c(c(N)c1S(=O)(=O)O)C(=O)c1ccccc1C2=O)c1ccccc1`, “inactive”; to `CCC(=O)Nc1cc(C(=O)O)ccc1Sc1ccc(C)cc1`, “inactive”.
To `CCOC(=O)Cc1csc(NC(=O)NC2(C(F)(F)F)Oc3ccccc3O2)n1` belongs “inactive”; to `O=C(O)CCCN1C(=O)/C(=C\c2ccco2)SC1=S`, “inactive”.
Regarding `O=C(O)CCCN1C(=O)/C(=C/C=C/c2ccco2)SC1=S`, the compound was called inactive.
Consider `O=S(=O)([O-])CCC[n+]1c(SCCCS(=O)(=O)O)sc2ccc(Cl)cc21`, for which the result was inactive.
To `CCc1ccc(S(=O)(=O)Nc2ccc(O)c3ccccc23)cc1` belongs “inactive”; to `O=C(O)c1ccccc1NS(=O)(=O)c1cccc(NS(=O)(=O)c2cc(Br)ccc2Br)c1`, “inactive”.
As to `O=C(O)CSc1nc(-c2ccc(Cl)cc2)nc2c1oc1ccccc12`, the compound was called inactive.
In the case of `O=C(O)COc1ccccc1/C=N/Nc1ccc(S(=O)(=O)Nc2ccc(Cl)cc2)cc1[N+](=O)[O-]`, the call was inactive.
`O=C(O)CSc1c(O)c2ccccc2[nH]c1=O`: the compound was called inactive.
On to `O=C(NNS(=O)(=O)c1ccc([N+](=O)[O-])cc1)c1ccc2ccccc2c1O`, for which the call was inactive.
As for `N#C/C(=C\c1ccccc1)C(=O)NNS(=O)(=O)c1cccc([N+](=O)[O-])c1`, the compound was called inactive.
For the compound `O=S(=O)(Nc1ccc(O)c2ccccc12)c1ccc(F)cc1`, the compound was called inactive.
On to `Cc1nnc(SCC2=C(C(=O)O)N3C(=O)C(NC(=O)c4cccc(F)c4F)C3SC2)s1` (stereo not given), for which the result was inactive.
On to `CC1(OC(=O)CCc2ccccc2)C(=O)C=C2C=C(c3ccc(C#N)cc3)N(Cc3ccccc3)C=C2C1=O` (stereo not given), for which the compound was classed as inactive.
To `O=C1NN(c2cccc(Br)c2)C(=O)/C1=C/c1ccc(-c2cc([N+](=O)[O-])ccc2O)o1` belongs “inactive”; to `Cc1ccc([C@@H]2CC=C(C(=O)O)[C@H](c3ccc(Br)cc3)N2S(=O)(=O)c2ccccc2C)cc1`, “inactive”.
As for `CCCc1cc(=O)oc2c(CN3CCCC3)c(O)c(Cl)cc12`, the compound was called inactive.
In the case of `Cc1ccc(CSc2nnc3c(n2)OC2(Nc4ccccc4-3)C(=O)Nc3ccc(F)cc32)cc1` (stereo not given), the compound was classed as inactive.
In the case of `CCN(CCCNC(=O)CCc1nc(-c2ccc(OC)cc2)no1)c1cccc(C)c1`, the outcome was inactive.
Turning to `CCN(CC)c1ccc(C2C3CCCCC3(O)CCN2CC(=O)N2CCCCC2)cc1` (stereo not given), the call was inactive.
For the compound `CCN(/N=C/c1ccc(N(C)C)cc1)c1nc2ccccc2[nH]1`, the compound was classed as inactive.
Take `COc1ccccc1NS(=O)(=O)c1ccc(N/N=C/c2ccccc2OCC(=O)O)c([N+](=O)[O-])c1`: the compound was classed as inactive.
In the case of `O=C1NN(c2cccc(Br)c2)C(=O)/C1=C\c1ccccc1`, the compound was called inactive.
As for `N#CC1C(=O)c2ccccc2C1c1ccccc1` (stereo not given), the outcome was inactive.
Consider `CCCCCCn1c(=O)c(-c2ccccc2)c(O)c2ccccc21`, for which the outcome was inactive.
As to `COc1ccc(S(=O)(=O)CC(=O)c2cc3cc(Br)ccc3oc2=O)cc1`, the result was inactive.
To `CCOc1ccc(/C=C/c2[nH]c(=O)[nH]c(=O)c2[N+](=O)[O-])cc1` belongs “inactive”; to `COc1ccc(OC)c(/C=C2\SC(=S)N(NS(=O)(=O)c3ccc(C)cc3)C2=O)c1`, “inactive”; to `O=C(CC(Nc1ccccc1Cl)C(=O)O)c1ccccc1` (stereo not given), “inactive”.
`CCCOC(=O)c1c(NC(=O)C2C3C=CC(C3)C2C(=O)O)sc2c1CCC(C)C2` (stereo not given): the compound was called inactive.
Take `N#CCC(=O)N/N=C/c1ccc(OCC(=O)Nc2ccc(F)cc2)cc1`: the result was inactive.
On to `COC(=O)C1=C(C(=O)OC)C(c2ccccc2O)c2sc(=O)[nH]c2S1` (stereo not given), for which the compound was called inactive.
Consider `O=c1[nH]c(/C=C\c2ccc(O)c(O)c2)nc(O)c1[N+](=O)[O-]`, for which the call was inactive.
`Cc1c(N=C2C=C(Br)C(=O)C(Br)=C2)c(=O)n(-c2ccccc2)n1C`: the compound was classed as inactive.
Turning to `Cc1c(N2C(=O)/C(=C3\C(=O)N(CC(=O)O)c4ccccc43)SC2=S)c(=O)n(-c2ccccc2)n1C`, the result was inactive.
Turning to `COc1ccccc1/C=C1\SC(=S)N(NS(=O)(=O)c2ccccc2)C1=O`, the compound was called inactive.
To `COc1ccc(S(=O)(=O)Nc2cc3c4c(c2)C(C)C(=O)N4CCC3)cc1OC` (stereo not given) belongs “inactive”.
For `CC(=O)N1CCN(c2ccc(NCc3cccc(C)c3)cc2)CC1`, the compound was classed as inactive.
To `N#C/C(=C\c1ccc(C#N)cc1)C(=O)c1ccccc1` belongs “inactive”.
In the case of `O=C1c2ccccc2C(=O)c2c1cccc2N(CCO)CCO`, the compound was classed as inactive.
`O=C1C(=NO)CCc2ccccc21`: the compound was called inactive.
As for `CCn1c2ccccc2c2cc(NC(=O)c3ccc(Br)o3)ccc21`, the call was inactive.
In the case of `CCCCCCSc1nc(O)c(C2OC(=O)c3c2ccc(OC)c3OC)c(=O)n1-c1ccccc1` (stereo not given), the outcome was inactive.
For `c1cc2c(cc1NC1CCCCCC1)OCO2`, the call was inactive.
To `O=C(O)c1[nH]c2ccccc2c1C(c1cc(Cl)cc([N+](=O)[O-])c1O)c1c(C(=O)O)[nH]c2ccccc12` belongs “inactive”; to `O=C(O)c1cc(N/N=C/c2ccc(-c3ccccc3)cc2)ccc1Cl`, “inactive”; to `O=C(O)CN1C(=O)/C(=C\c2ccccc2OCc2ccc(Cl)cc2)SC1=S`, “inactive”.
Take `O=C(O)CCCN1C(=O)/C(=C\c2ccccc2OCc2ccccc2)SC1=S`: the result was inactive.
To `O=C(O)CN1C(=O)/C(=C\c2ccccc2OCc2ccccc2)SC1=S` belongs “inactive”.
To `O=C(O)CN1C(=O)/C(=C\c2cc([N+](=O)[O-])ccc2OCc2ccccc2Cl)SC1=S` belongs “inactive”; to `CC1=C/C(=C(\c2cc(C)c(O)c(Br)c2)c2ccccc2S(=O)(=O)O)C=C(Br)C1=O`, “inactive”; to `Cc1ccc(S(=O)(=O)N2CCC(C(=O)OC(C)C(=O)NC3CCCCC3C)CC2)cc1C` (stereo not given), “inactive”.
Take `CN(C)c1ccc2cc(S(=O)(=O)O)cc(O)c2c1`: the outcome was inactive.
To `Cc1nc2ccccc2c2oc(C(=O)Nc3ccc4c(c3)OCCO4)cc12` belongs “inactive”.
To `Nc1nn2c(-c3ccccc3)cc(=O)[nH]c2c1N=Nc1ccc(O)cc1` belongs “inactive”.
For `O=[N+]([O-])c1ccc(S(=O)(=O)Nc2nc(-c3ccccc3)cs2)cc1`, the compound was classed as inactive.
To `Cc1cc([N+](=O)[O-])ccc1N1C(=O)c2ccc(C(=O)Nc3ccccc3C(=O)O)cc2C1=O` belongs “inactive”; to `O=C(O)c1ccc(N=N/C(=N\Nc2ccc(C(=O)O)cc2)c2ccccc2)cc1`, “inactive”.
In the case of `O=C(O)CN1C(=O)/C(=C2\C(=O)N(Cc3ccccc3Cl)c3ccccc32)SC1=S`, the result was inactive.
To `Cc1c(N)cc(N)cc1C(=O)O` belongs “inactive”.
